Assay results taken from PubChem BioAssay (NCI).
Compounds without any hit were thinned out: in the full panel of roughly 83,000, 20% have a hit.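 Cells were grown in 96-well plates and exposed to the test compound at a single concentration for 48 hours; results are reported as percent growth, with values below 10 considered active.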 Unmarked numbers belong to inactive results. Active and inactive are the calls of the source.

test system: HL-60(TB) leukemia; test: NCI-60 one-dose screen, 48 h (100 = growth as untreated, 0 = no growth, -100 = all killed); conditions: 10 µM unless noted

Compound	growth
N#Cc1c(-c2ccccc2)nc(SCc2nnc(-c3ccc(Cl)cc3)o2)[nH]c1=O	92.2%
COc1ccccc1CNCCCN1C(=O)c2ccc3c4c(ccc(c24)C1=O)C(=O)N(CCCOCCCCOCCCN)C3=O	-50.2% (active)
CCOC(=O)C1=C(CCl)N(C)C(=O)NC1c1ccc2c(c1)OCO2 (stereo not given)	33.1%
CC[C@]1(O)C[C@@H]2CN(CCc3c([nH]c4ccccc34)[C@@](C(=O)OC)(c3cc4c(cc3OC)N(C)[C@H]3[C@@](O)(C(N)=O)[C@H](O)[C@]5(CC)[C@@H]6C[C@@H]6CN6CC[C@]43[C@@H]65)C2)C1	-3.28% (active)
CCN(CC)CC(=O)Nc1c(C)cccc1C	107%
COc1cc2nc(Cc3ccc(C)cc3)[nH]c(=O)c2cc1OC	98.7%
CC(C)C1=NOC(=O)C1=Cc1cn(-c2ccccc2)nc1-c1ccc(Cl)cc1	-44.5% (active)
CC(C)(Cl)CCC1=C(Cl)C(=O)c2ccccc2C1=O	-10.1% (active)
O=C(CSc1nc2sc3c(c2c(=O)n1-c1ccccc1)CCCCC3)N/N=C/c1cccc([N+](=O)[O-])c1	103%
COc1ccc(Cn2nc(-c3cc(OC)c(OC)c(OC)c3)c3c2CCc2cnoc2-3)cc1OC	16.3%
O=c1[nH]ccc2nc(N3CCC(O)CC3)nc(Nc3ccc(N4CCOCC4)cc3)c12	18.9%
O=C1c2ccccc2-c2c1c1cccnc1c(=O)n2C[C@H](O)CO	48.8%
CCCCCCCNC(=O)CCCNc1ncnc2c1ncn2-c1cccc(C(C)O)c1 (stereo not given)	24%
COc1ccc2nc3cc(Cl)ccc3c(Nc3cc(CN4CCCC4)c(O)c(CN4CCCC4)c3)c2n1	-20.4% (active)
CNCCCn1c2c(c3ccc(F)cc3c1=O)C(=O)c1cc(OC)cnc1-2	-16.7% (active)
COc1ccc(-c2cnc(-c3ccncc3-c3cccc(OC)c3)o2)cc1	0.0287% (active)
CNC(=O)c1cncc(Cn2nc(C)c(NC(=O)c3ccc(COc4ccc(C(F)(F)F)cc4C)cc3)c2C)c1	63.6%
Cc1cc2[nH]c(=O)c3c4ncccc4cn3c2cc1C	37.2%
CCN(C(=O)Nc1cccc2ccccc12)c1ccccc1	102%
Nc1nc(N)c2c(n1)NC(c1cccc(Nc3ccnc4cc(C(F)(F)F)ccc34)c1)CC(c1ccc(Cl)cc1)=N2 (stereo not given)	34.3%

Compound	growth
O=C1CCc2c(sc3[nH]c(=S)n(-c4cc(C(F)(F)F)cc(C(F)(F)F)c4)c(=O)c23)C1	-14.2% (active)
Cc1cc(N2CCOCC2)nc(N(CCNc2ccnc3cc(Cl)ccc23)Cc2cccs2)n1	-63.2% (active)
Oc1ccc(N=Nc2ccc(N=Nc3ccccc3)cc2)cc1	7.35% (active)
CCOC(=O)CC(=O)OC	97%
CCN1/C(=C/C(C)=C/c2sc3ccc4ccccc4c3[n+]2CC)Sc2ccc3ccccc3c21	-52.1% (active)
OCc1ccc(N2CCc3cccc(F)c3C2)cc1Cl	80.5% [0.1 µM]
CCc1n(Cc2ccc3ccccc3c2)c2ccccc2[n+]1Cc1ccc2ccccc2c1	14.3%
CC1(C)C2CCC1(C)C1(C2)OCCS1 (stereo not given)	91.3%
CN(C)[C@@H]1C(=O)C(C(=O)NCc2nc3[nH]cnc(=S)c3[nH]2)=C(O)[C@@]2(O)C(=O)C3=C(O)c4c(O)cccc4[C@@](C)(O)[C@H]3C[C@@H]12	4.14% (active)
CN1CCN(C(=O)c2cc(-c3ccc4ncnc(N5CCc6cc(F)c(Cl)cc65)c4c3)cnc2N)CC1	-32.5% (active)
CS(=O)(=O)Nc1cc(-c2ccc3ncnc(Nc4ccc5c(cnn5Cc5ccc(F)cc5)c4)c3c2)cnc1Cl	23%
O=CN/N=C/c1ccc(Cl)c([N+](=O)[O-])c1	11.1%
COc1cc(/C=N/NC(=O)c2cnn3c2NC(c2ccccc2)C3)ccc1OCc1ccccc1 (stereo not given)	-0.0884% (active)
c1ccc(CNc2ncnc3scc(-c4cccs4)c23)nc1	58.2%
CC/C=C/[C@@H]1C=C[C@@H]2CCC[C@H]2[C@@H]1CC[C@H](O)[C@H](C)N	-61.6% (active)
CCOc1ccc(NC(=O)c2cc(OC)c(OC)c(OC)c2)cc1	-8.94% (active)
Oc1c(CN2CCCC2)cc(COCc2ccc(Br)cc2)c2cccnc12	-9.34% (active)
Cc1cccc(/C=N/Nc2cc(C)c3cccc(C)c3n2)n1	83.1%
Cc1ccc(NC(=O)c2nc(S(C)=O)oc2-c2ccc(F)cc2)cc1Nc1nccc(-c2cccnc2)n1 (stereo not given)	47.3%
N#Cc1c(-c2ccc(Cl)cc2)nc(NCCO)[nH]c1=O	102%
